Measurements published in PubChem BioAssay AID651871 (Sanford-Burnham Center for Chemical Genomics, 2012).
“And” between values parts separate entries of the source, which are not always exact repeats. Identical values can stand only once.

These compounds were tested on H9c2 (assay: cardiomyocyte survival under oxidative or metabolic stress – cell-based, panel, H9c2 and HL-1, ATP luminescence, set 2, SAR follow-up (AID 651871;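 further: cells exposed to stressor for 2 h before ATP readout; reference of the scale not given here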)). Settings: H9c2/HL-1 cardiomyocytes, 2-deoxyglucose stress, with 2-deoxyglucose; run 12, at 79 µM (top of the series).

SMILES	activity (protection/inhibition)
COc1ccc2c(c1OC)C(=O)N1c3ccccc3C(=O)N(Cc3cccc(Cl)c3Cl)C21 (stereo not drawn)	79.7% and 81.4% and -3.37%
CCOC(=O)c1cccc(NC(=O)CNC(=O)c2cc(-c3cc(OC)c(OC)c(OC)c3)nc3ccccc23)c1	86.3%
COc1ccc2nc(-c3cc(OC)c(OC)c(OC)c3)cc(C(=O)NCC(=O)Nc3ccc(C(C)=O)cc3)c2c1	79.9%
